Out of some 16,000 compounds screened, about 4,000 (25%) were called active. Another 26% or so got no clear call; they are omitted. The list is a sample of the results. Values without a mark were called inactive. Calls come from the whole dose curve; as a rule, active = well fitted curve in the direction sought with a large enough effect; inconclusive = small, poorly fitted or top-dose-only effect, or effect the other way; inactive = no such curve, though single readings can be large or run the other way.
% is set by controls: 0 for no effect and ±100 for the full control effect.

For the experiment, the target named is Cytochrome P450 2C9 (Homo sapiens) (UniProt P11712). Kind of experiment: Cytochrome panel assay with activity outcomes. As to conditions: recombinant CYP, pro-luciferin dealkylation, luminescence, p450-cyp2c9; series mostly up to 57.1 µM; activity, negative = inhibition: at the top concentration.
Chain of Cytochrome P450 2C9 (Homo sapiens) (P11712 whole entry, looked up): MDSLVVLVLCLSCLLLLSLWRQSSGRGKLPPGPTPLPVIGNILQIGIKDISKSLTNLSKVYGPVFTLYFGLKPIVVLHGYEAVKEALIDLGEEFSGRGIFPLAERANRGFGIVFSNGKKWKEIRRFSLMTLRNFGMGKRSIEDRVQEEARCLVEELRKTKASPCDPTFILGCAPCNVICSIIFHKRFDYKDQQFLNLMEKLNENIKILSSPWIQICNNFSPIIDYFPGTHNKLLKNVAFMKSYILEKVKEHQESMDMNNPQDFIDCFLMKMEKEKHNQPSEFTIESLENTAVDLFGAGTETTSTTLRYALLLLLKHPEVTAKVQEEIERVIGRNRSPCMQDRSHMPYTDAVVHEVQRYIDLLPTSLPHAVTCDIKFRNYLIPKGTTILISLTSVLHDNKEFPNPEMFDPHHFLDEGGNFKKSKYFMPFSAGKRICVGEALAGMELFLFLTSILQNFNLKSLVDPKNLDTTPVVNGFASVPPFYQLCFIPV
Turning to `COc1ccc(CNc2ncncc2-c2cccc(C#N)c2)c(OC)c1`, the “activity, negative = inhibition” value is -28.7% [at 2.29 µM].

On to `O=C(O)[C@@H]1[C@H](C(=O)O)[C@H]2C(=O)C=C[C@H]1N2Cc1ccccc1`, for which the activity, negative = inhibition is 4.11% [at 11.4 µM].

The term AC50 denotes the concentration giving half of the maximal activity seen. For `Cc1nn(C(C)C(=O)N2CCc3ccccc32)c(C)c1[N+](=O)[O-]` (stereo unspecified), the AC50 is 11.2 µM (active).

With `CNc1ccnc(-c2ccccc2C)n1`, the activity, negative = inhibition is 24.5% [at 2.29 µM].

For the molecule `Cc1cccc(-c2nsc(SCC(=O)Nc3nccs3)n2)c1`, the AC50 was 1.58 µM (active).

For the molecule `CCNC(=O)C/C(C)=N/NC(=O)C12CC3CC(CC(C3)C1)C2`, the “activity, negative = inhibition” value was 0.134%.

Regarding `CO[C@@H]1COC(=O)[C@H](COCc2ccccc2)NC(=O)C/C=C\[C@@H](C)[C@H](OC)COC(=O)[C@@H](C)NC(=O)C/C=C\[C@H]1C`, the activity, negative = inhibition was -22.8% [at 11.4 µM].

Take `CC(=C/c1ccccc1)/C=N/n1cnnc1`: the concentration at half-maximal activity (AC50) was 3.98 µM (active).

`COc1cccc(/C=N/NC(=O)C(=O)NCc2cccnc2)c1`: the AC50 is 22.4 µM (active).

Take `NC/C=C\C(=O)O`: the AC50 result is “inactive”.

With `O=c1c(-c2cc(F)cc(F)c2)nc2cncnc2n1Cc1ccccc1Cl`, the half-maximal activity concentration (AC50) was 3.98 µM (active).

As for `O=c1c(-c2ccc(F)cc2)nc2cnc(N3CCNCC3)nc2n1C1CC1`, the AC50 is 1 µM (active).

Regarding `C[C@@H]1CN(CCCn2c3ccccc3c3ccccc32)C[C@H](C)N1`, the AC50 is 12.6 µM (active).

As to `COc1cccc(/C=c2/s/c(=C(\C#N)C(=O)N3CCOCC3)n(-c3ccccc3)c2=O)c1`, the “activity, negative = inhibition” value is -17.4%.

For `CCc1c2c(nc3cccc(SC)c13)COC2`, the “activity, negative = inhibition” value is -23%.

`Cn1cccc1C(=O)N1CCC2(CC1)CCN(c1ccc(-c3ccccc3)cc1)CC2`: the “activity, negative = inhibition” value was -18.2%.

On to `c1ccc2cc(C3=NCCN3)ncc2c1`, for which the “activity, negative = inhibition” value was -10.6%.

`O=C(c1ccncc1)N1CCC2(CCN(Cc3nccs3)CC2)CC1`: the “activity, negative = inhibition” value was 2.77%.

In the case of `CN1CC[C@@]2(CCCN(C(=O)c3cccn3C)C2)C1`, the “activity, negative = inhibition” value is 11.5%.

On to `CCOC(=O)c1c(C)nc2sc3c(=O)n(-c4ccc(OC)cc4)nnc3c2c1-c1ccc(OC)cc1`, for which the AC50 is 10 µM (active).

As to `Cc1ccc(OCCCC(=O)Nc2ccccc2C(F)(F)F)cc1`, the AC50 is 7.94 µM (active).

`C=C[C@@]1(C)CC(=O)[C@@]2(O)[C@@]3(C)[C@@H](O)CCC(C)(C)[C@@H]3[C@H](OC(=O)CCN(C)C)[C@H](OC(C)=O)[C@@]2(C)O1`: the concentration at half-maximal activity (AC50) was 0.126 µM (active).

Regarding `O=C1c2ccccc2C(=O)N1CCCCN(C(=O)c1cccc([N+](=O)[O-])c1)c1ccc(Cl)cc1`, the AC50 is 7.08 µM (active).

On to `Cc1ccn2cc(CSc3ccccc3N)nc2c1`, for which the “activity, negative = inhibition” value is -1.78%.

`CCO[P@]1(=O)OC[C@@H]2O[C@H](n3cnc4c(N)ncnc43)[C@H](O)[C@@H]2O1`: the activity, negative = inhibition was -1.07% [at 11.4 µM].

Take `Cc1cc(OCC(F)(F)C(F)(F)C(F)(F)C(F)(F)C(F)(F)C(F)F)nc(N)n1`: the AC50 was 12.6 µM (active).

In the case of `Cn1cccc1C(=O)N1CCC2(CC1)CCN(C(c1ccccc1)c1ccccc1)CC2`, the “activity, negative = inhibition” value is 12.5%.

Consider `N=C(N)SCCSC(=N)N`, for which the activity, negative = inhibition is -1.93% [at 11.4 µM].

In the case of `c1ccc(Nc2ncncc2-c2ccoc2)cc1`, the activity, negative = inhibition was 4.61% [at 2.29 µM].

In the case of `O=C(Nc1nnc(CCS(=O)(=O)c2ccc(Br)cc2)s1)c1ccc([N+](=O)[O-])cc1`, the “activity, negative = inhibition” value was 6.65%.

As to `COC(=O)c1ccc(NC(=O)N2CCC(O)(c3cccnc3)CC2)cc1`, the “activity, negative = inhibition” value was -19.6%.

For the molecule `COc1ccc(O[C@H]2C=C[C@@H](c3ccccc3)O[C@H]2COC(=O)CC/C(C)=N\OC[C@@H](O)[C@H]2O[C@H]3OC(C)(C)O[C@H]3[C@@H]2O)cc1`, the half-maximal activity concentration (AC50) was 1.58 µM (active).

For `CC(=O)N1CCC2(CC1)CCN(C(=O)Nc1cccc(F)c1)CC2`, the “activity, negative = inhibition” value was -1.66%.

Consider `COc1ccccc1CCn1c(=O)c(CCc2ccccc2)nc2cncnc21`, for which the AC50 was 7.94 µM (active).

Regarding `CN(C)c1ccc(-c2nc(NCCN3CCOCC3)c3ccccc3n2)cc1`, the activity, negative = inhibition was 10.3% [at 2.29 µM].

On to `O=C(O)c1cccnc1Nc1cccc(C(F)(F)F)c1`, for which the activity, negative = inhibition is -12.1% [at 25.6 µM].

Turning to `CC(=O)c1cc(C)ccc1OC(=O)CCN1C(=O)C2C3c4ccccc4C(c4ccccc43)C2C1=O` (stereo unspecified), the “activity, negative = inhibition” value is -22.5%.

For `O=S(=O)(N/N=C\c1ccc2c(c1)OCO2)c1ccc(Cl)cc1`, the AC50 was 1.12 µM (active).

Take `FC(F)(F)c1cc(-c2ccco2)nc(NCc2cccs2)n1`: the AC50 is 3.55 µM (active).

For the molecule `O=C(O)[C@@H]1[C@@H]2C[C@H]([C@@H](Br)[C@H]2N2C(=O)CCC2=O)[C@@H]1C(=O)O`, the activity, negative = inhibition is 8.14% [at 11.4 µM].

Take `FC(F)(F)c1nc(-c2ccncc2)ncc1-c1nnnn1-c1ccccc1`: the AC50 was 2.82 µM (active).

`CC(=O)N1CCC2(CC1)CN(c1ccccc1)C2`: the “activity, negative = inhibition” value is -15%.

For `CC(=O)OCCNC(=O)c1cccnc1`, the “activity, negative = inhibition” value is 13.2%.

For the molecule `NC(N)=N/N=C\c1ccc(O)c(C(=O)O)c1`, the activity, negative = inhibition was 2.83% [at 11.4 µM].

Take `O=C(NC(NC(=S)Nc1cc(Cl)ccc1Cl)C(Cl)(Cl)Cl)c1ccco1` (stereo unspecified): the AC50 is 0.0447 µM (active).

Take `CCOC(=O)c1ccc(Nc2nc(=O)c3cccnc3s2)cc1`: the AC50 was 7.94 µM (active).

`O=C(Nc1ccccc1)c1cc([N+](=O)[O-])ccc1Cl`: the AC50 was 6.31 µM (active).

Consider `CC(CCC(=O)O)(c1cc(Br)c(O)c(Br)c1)c1cc(Br)c(O)c(Br)c1`, for which the AC50 is 3.16 µM (active).

As to `N[C@H](C(=O)O)C1[C@H](C(=O)O)[C@H]1C(=O)O` (stereo partly specified), the “activity, negative = inhibition” value was -16.8%.

In the case of `CC(CC(=O)O)(CC(=O)O)C(=O)O`, the activity, negative = inhibition is -9.5% [at 11.4 µM].

`OC(COCc1ccccc1)Cn1cnc2ccccc21` (stereo unspecified): the AC50 was 12.6 µM (active).

As for `Cc1ccc(S(=O)(=O)/N=C(/Nc2c(C)n(C)n(-c3ccccc3)c2=O)c2ccc(Cl)cc2)cc1`, the AC50 is 11.2 µM (active).

As to `CN[C@@H]1NC(=O)c2ccccc2N1Cc1ccc(F)cc1`, the activity, negative = inhibition is 4.34% [at 11.4 µM].

As to `O=C(O)c1cc(N=Cc2ccccc2O)cc(C(=O)O)c1`, the activity, negative = inhibition was 7.44% [at 11.4 µM].

For `COc1cccc(Nc2ncc3nc(C)c(=O)n(CCC#N)c3n2)c1`, the “activity, negative = inhibition” value was -1.51%.

On to `CC(C)=C[C@H]1[C@@H](COC(=O)c2ccccc2Cl)C1(C)C`, for which the activity, negative = inhibition is -5.63% [at 11.4 µM].

For `O=C(c1ccco1)N1CCC2(CCN(Cc3nccs3)CC2)CC1`, the “activity, negative = inhibition” value is 3.85%.

Regarding `COc1ccc([C@@H](Nc2ccccn2)c2cc(C(C)(C)C)cc(C(C)(C)C)c2O)cc1`, the AC50 was 2.51 µM (active).

Consider `CC(=O)Nc1c(C)nn(-c2ccc(C)c(C)c2)c1C`, for which the “activity, negative = inhibition” value is -8.65%.

For the molecule `Cc1c(CCO)c(=O)n(-c2ccccc2)n1S(=O)(=O)c1c(Cl)cc(Cl)cc1Cl`, the AC50 was 5.01 µM (active).

On to `CCC(C)NS(=O)(=O)c1ccc(NC(=O)CCC2CCCCC2)cc1` (stereo unspecified), for which the “activity, negative = inhibition” value was -16.8%.

For `CC(C)(C)C(=O)NC(=C(Cl)Cl)P(=O)(O)O`, the “activity, negative = inhibition” value is -19.5%.

`Nc1nc(NCc2ccccc2)nc(Nc2cccc(F)c2)c1[N+](=O)[O-]`: the “activity, negative = inhibition” value was 19.2%.

With `O=C(Nc1cccc(F)c1)N1CC[C@@]2(CCCN(C(=O)c3cc(C(F)(F)F)cc(C(F)(F)F)c3)C2)C1`, the “activity, negative = inhibition” value is 6.64%.

In the case of `N#C/C(=C\c1ccc(O)c(O)c1)C(=O)c1ccc(O)c(O)c1`, the “activity, negative = inhibition” value is 11.7%.

Regarding `CNc1nc(-c2cccc(NS(C)(=O)=O)c2)nc2ccccc12`, the “activity, negative = inhibition” value is 27.5% [at 2.29 µM].

Regarding `Nc1ncncc1-c1ccc([N+](=O)[O-])cc1`, the “activity, negative = inhibition” value is 34.9%.

In the case of `CN(C)CCCN1c2ccccc2Sc2cnccc21`, the activity, negative = inhibition is 5.82% [at 11.4 µM].

As to `COc1cccc2c1C(=N)c1c(O)c3c(c(O)c1C2=O)C[C@](O)(C(C)=O)C[C@@H]3O[C@H]1C[C@H](N)[C@@H](O)[C@H](C)O1`, the activity, negative = inhibition is -16.6% [at 11.4 µM].

As to `COc1ccc(-c2n[nH]c(C)c2-c2ccc(Cl)cc2)c(O)c1`, the AC50 is 10 µM (active).

`CCCC(=O)n1nc(-c2cccnc2)nc1N`: the “activity, negative = inhibition” value was -36.4%.

Take `O=C1[C@H]2[C@H]3[C@H](O)[C@H](O)C/C(=N/OCc4ccccc4)[C@@H]3CC[C@@H]2C(=O)N1C[C@@H]1CCCO1`: the activity, negative = inhibition was 7.38% [at 11.4 µM].

Take `NC(=S)SCCC(=O)O`: the activity, negative = inhibition is -6.98% [at 11.4 µM].

`Cc1ccccc1OCC(=O)NC(=S)Nc1ccc(Br)c(C)n1`: the “activity, negative = inhibition” value is -24.6%.

In the case of `CC(C)CO/N=C1/[C@H]2O[C@@H]2[C@@H](O)[C@H]2[C@H]1CCn1c(=O)n(C)c(=O)n12`, the “activity, negative = inhibition” value was -1.24% [at 11.4 µM].

In the case of `CSc1nnc(-c2sccc2OCc2ccccc2)n1C`, the AC50 was 17.8 µM (active).

Regarding `COc1cccc(Cn2c(=O)cnc3cnc(N(C)C)nc32)c1`, the AC50 was 12.6 µM (active).

Consider `CCN1CCc2c(sc(NC(=S)NC(=O)c3ccccc3)c2C#N)C1`, for which the “activity, negative = inhibition” value is -29.2%.

`O=C(O)CCCCCNC(=O)c1ccccc1Br`: the “activity, negative = inhibition” value is -16.4%.

Turning to `O=[N+]([O-])c1ccc(-c2cnc(SCc3ccccc3Cl)[nH]2)cc1`, the half-maximal activity concentration (AC50) is 3.98 µM (active).

Regarding `CCOC(=O)NC(=O)CSc1nc2ccc(OCC)cc2[nH]1`, the “activity, negative = inhibition” value is -28.6%.

Take `Clc1cc2c(c(CSC3=NCN(CC4CC4)CN3)c1)OCOC2`: the activity, negative = inhibition is 9.58% [at 11.4 µM].

Turning to `COC(=O)[C@H]1C[C@@H]1[C@H](NC(=O)c1cccnc1)c1ccccc1`, the “activity, negative = inhibition” value is -10.7%.

Take `O=C(O)[C@@H]1CS[C@@]2(CCCN(Cc3ccccc3)C2)N1`: the “activity, negative = inhibition” value is 15.9% [at 11.4 µM].

Regarding `Cc1cccc(C(=O)NC2CCN(C(=O)N3CCOCC3)CC2)c1`, the “activity, negative = inhibition” value is -27%.

`COc1ccc(NC(=O)N2CC[C@@]3(CCCN(C(=O)c4cccn4C)C3)C2)cc1`: the “activity, negative = inhibition” value was -3.34%.

The values are drawn from PubChem BioAssay AID1851 (National Center for Advancing Translational Sciences (NCATS), 2009).
